Records with an inconclusive call do not appear. The source made the active and inactive calls. Calls come from the whole dose curve; as a rule, active = well fitted curve in the direction sought with a large enough effect; inconclusive = small, poorly fitted or top-dose-only effect, or another doubt; inactive = no such curve, though single readings can be large; an effect the other way counts as inactive or inconclusive.
Key:
[1] = qHTS of pediatric cancer cell lines to identify multiple opportunities for drug repurposing: Primary screen for BT-12 cells (AID 1347101); note: nearly all actives have a fitted effect of over 25% in size; note: potency is the fitted concentration of half-maximal effect
Procedure, shortened: (§1)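 Cells (500-1,000/well) rested 5 h, then received compounds for 48 h; metabolically active cells were measured by CellTiter-Glo luminescence. Final concentrations spanned up to 46 µM (MIPE, 11-point) or 0.59 nM-46 µM (NPC, 8-point) in primary screens, 11-point in follow-ups.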

[2] = qHTS of pediatric cancer cell lines to identify multiple opportunities for drug repurposing: Primary screen for OHS-50 cells (AID 1347103); note: nearly all actives have a fitted effect of over 40% in size; note: potency is the fitted concentration of half-maximal effect
Procedure, shortened: as §1

[3] = qHTS of pediatric cancer cell lines to identify multiple opportunities for drug repurposing: Primary screen for RD cells (AID 1347104); note: nearly all actives have a fitted effect of over 55% in size; note: potency is the fitted concentration of half-maximal effect
Procedure, shortened: (§2)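 500-1,000 cells/well; 5 h pre-incubation 37 °C/5% CO2; compound pinned; 48 h; CellTiter-Glo, 15 min RT; luminescence. MIPE 11-pt from 0.78 nM, NPC 8-pt from 0.59 nM final. Bortezomib 2.3 µM final as positive control.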

[4] = qHTS of pediatric cancer cell lines to identify multiple opportunities for drug repurposing: Primary screen for MG 63 (6-TG R) cells (AID 1347105); note: nearly all actives have a fitted effect of over 50% in size; note: potency is the fitted concentration of half-maximal effect
Procedure, shortened: as §2

[5] = qHTS of pediatric cancer cell lines to identify multiple opportunities for drug repurposing: Primary screen for Rh41 cells (AID 1347108); note: nearly all actives have a fitted effect of over 70% in size; note: potency is the fitted concentration of half-maximal effect;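 for activity change, negative = cytotoxic: luminescence drop marks cytotoxic hits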
Procedure, shortened: as §2

[6] = qHTS of pediatric cancer cell lines to identify multiple opportunities for drug repurposing: Primary screen for Rh18 cells (AID 1347102); note: nearly all actives have a fitted effect of over 65% in size; note: potency is the fitted concentration of half-maximal effect
Procedure, shortened: (§3)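 Viability after 48 h compound treatment at 37C, 500-1,000 cells/well, read as ATP luminescence with CellTiter-Glo. Primary screens used 11-point (MIPE, 0.78 nM-46 µM) or 8-point (NPC, 0.59 nM-46 µM) final concentrations; follow-up screens used 11-point dilutions.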

[7] = qHTS of pediatric cancer cell lines to identify multiple opportunities for drug repurposing: Primary screen for Rh30 cells (AID 1347107); note: nearly all actives have a fitted effect of over 75% in size; note: potency is the fitted concentration of half-maximal effect
Procedure, shortened: as §3

[8] = qHTS of pediatric cancer cell lines to identify multiple opportunities for drug repurposing: Primary screen for control Hh wild type fibroblast cells (AID 1347106);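 note: a drop in luminescence marks cytotoxicity and a rise apparent proliferation; nearly all actives have a fitted effect of over 55% in size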
Procedure, shortened: as §3

[9] = qHTS of pediatric cancer cell lines to identify multiple opportunities for drug repurposing: Confirmatory screen for NB1643 cells (AID 1347109); note: potency is the fitted concentration of half-maximal effect; nearly all actives have a fitted effect of over 45% in size
Procedure, shortened: as §3

[10] = qHTS of pediatric cancer cell lines to identify multiple opportunities for drug repurposing: Confirmatory screen for A673 cells (AID 1347110); note: potency is the fitted concentration of half-maximal effect; nearly all actives have a fitted effect of over 65% in size
Procedure, shortened: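 A673 cells seeded at 500-1,000 cells/well, rested 5 h, then dosed; primary MIPE 11-point (0.78 nM to 46 µM), NPC (0.59 nM to 46 µM); confirmatory 11-point. CellTiter-Glo luminescence after 48 h.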

[11] = qHTS of pediatric cancer cell lines to identify multiple opportunities for drug repurposing: Confirmatory screen for SK-N-MC cells (AID 1347111);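 note: potency is the fitted concentration of half-maximal effect; cells exposed to compound for 48 h before the readout; nearly all actives have a fitted effect of over 70% in size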
Procedure, shortened: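 SK-N-MC cells at 500-1,000 cells/well in growth media were pre-incubated 5 h, then exposed to compounds at 11-point dilutions for 48 h at 37 degrees C, 5% CO2. Viability was read as CellTiter-Glo luminescence.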

[12] = qHTS of pediatric cancer cell lines to identify multiple opportunities for drug repurposing: Confirmatory screen for LAN-5 cells (AID 1347113); note: nearly all actives have a fitted effect of over 65% in size; note: potency is the fitted concentration of half-maximal effect
Procedure, shortened: as §3

[13] = qHTS of pediatric cancer cell lines to identify multiple opportunities for drug repurposing: Confirmatory screen for SJ-GBM2 cells (AID 1347116); note: nearly all actives have a fitted effect of over 60% in size; note: potency is the fitted concentration of half-maximal effect
Procedure, shortened: (§4)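 Viability measured as metabolically active cells via CellTiter-Glo luminescence following 48 hours of compound exposure, 11-point dilutions in confirmatory testing. 500-1,000 cells/well plated 5 hours before dosing; controls were DMSO and 2.3 µM bortezomib.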

[14] = qHTS of pediatric cancer cell lines to identify multiple opportunities for drug repurposing: Confirmatory screen for BT-37 cells (AID 1347117); conditions: BT-37 pediatric cancer cells, viability; activity change, negative = cytotoxic: at 45.9 µM (top of the series); note: potency is the fitted concentration of half-maximal effect; nearly all actives have a fitted effect of over 55% in size
Procedure, shortened: as §3

[15] = qHTS of pediatric cancer cell lines to identify multiple opportunities for drug repurposing: Confirmatory screen for TC32 cells (AID 1347118); note: potency is the fitted concentration of half-maximal effect; nearly all actives have a fitted effect of over 65% in size
Procedure, shortened: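 Measured quantity: luminescence from CellTiter-Glo, reflecting metabolically active TC32 cells following 48 h of compound. Curves came straight from multi-point titrations, with 8 or 11 points in primary and 11 in confirmatory screening.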

[16] = qHTS of pediatric cancer cell lines to identify multiple opportunities for drug repurposing: Confirmatory screen for MG 63 (6-TG R) cells (AID 1347119); note: potency is the fitted concentration of half-maximal effect; nearly all actives have a fitted effect of over 55% in size
Procedure, shortened: as §3

[17] = qHTS of pediatric cancer cell lines to identify multiple opportunities for drug repurposing: Confirmatory screen for BT-12 cells (AID 1347112); note: nearly all actives have a fitted effect of over 55% in size; note: potency is the fitted concentration of half-maximal effect
Procedure, shortened: as §3

[18] = qHTS of pediatric cancer cell lines to identify multiple opportunities for drug repurposing: Confirmatory screen for control Hh wild type fibroblast cells (AID 1347121); note: nearly all actives have a fitted effect of over 70% in size
Procedure, shortened: as §3

[19] = qHTS of pediatric cancer cell lines to identify multiple opportunities for drug repurposing: Confirmatory screen for NB-EBc1 cells (AID 1347115); note: potency is the fitted concentration of half-maximal effect; nearly all actives have a fitted effect of over 45% in size
Procedure, shortened: as §3

[20] = qHTS of pediatric cancer cell lines to identify multiple opportunities for drug repurposing: Confirmatory screen for DAOY cells (AID 1347114)
Procedure, shortened: as §4

Measured: Potency

Cc1ccc2nc(NCCN)c3ncc(C)n3c2c1
active: [1] 34.3 µM | [2] 24.3 µM | [3] 13.2 µM | [4] 18.7 µM | [5] 18.7 µM

C=C(C)[C@@H]1CC[C@]2(C(=O)O)CC[C@]3(C)[C@H](CC[C@@H]4[C@@]5(C)CC[C@H](O)C(C)(C)[C@@H]5CC[C@]43C)[C@@H]12
inactive: [1] | [6] | [3] | [4] | [5]

CC(=CC(=O)Nc1ccccc1C(=O)O)c1ccc2ccccc2c1
inactive: [1] | [6] | [4] | [7]

CC(C=CC=C(C)C=CC1=C(C)CCCC1(C)C)=CC=CC=C(C)C=CC=C(C)C=CC1=C(C)CCCC1(C)C
active: [3] 29.6 µM
inactive: [1] | [6] | [8]

O=c1ccn([C@@H]2O[C@H](CO)[C@H](O)[C@@H]2F)c(=O)[nH]1
inactive: [1] | [6] | [4]

Oc1ccc([C@@H]2Oc3ccc(O)cc3[C@@H]3CCC[C@@H]32)cc1
active: [1] 24.3 µM | [3] 16.6 µM | [5] 18.7 µM

CC(Oc1ccc(O)cc1)(P(=O)(O)O)P(=O)(O)O
inactive: [6] | [2] | [3] | [4] | [8] | [7] | [5]

C[C@](Cc1c[nH]c2ccccc12)(NC(=O)OC1C2CC3CC(C2)CC1C3)C(=O)NC[C@H](NC(=O)CCC(=O)O)c1ccccc1 (some centres not stated)
inactive: [6] | [2] | [3] | [4] | [8] | [7]

COc1ccc(Nc2nccc(NCCO)n2)cc1
inactive: [6] | [2] | [3] | [4] | [8] | [7] | [5]

CS(=O)(=O)N1CCc2c(-c3cnc(N)nc3)nc(N3CCOCC3)nc21
active: [6] 0.372 µM | [2] 0.0544 µM | [3] 0.418 µM | [4] 0.118 µM | [5] 0.833 µM | [9] 1.65 µM | [10] 4.14 µM | [11] 2.61 µM | [12] 1.17 µM | [13] 7.37 µM | [14] 5.85 µM | [15] 1.85 µM | [16] 0.585 µM
inactive: [8]

COc1cc(N2CCC(C(N)=O)CC2)ccc1Nc1nc(N)c(Cl)c(Nc2ccccc2S(=O)(=O)C(C)C)n1
active: [2] 0.0611 µM | [5] 0.59 µM
inactive: [1] | [7]

CCOc1cc2ncc(C#N)c(Nc3ccc(OCc4ccccn4)c(Cl)c3)c2cc1NC(=O)C=CCN(C)C
active: [1] 1.93 µM | [2] 0.863 µM | [3] 0.418 µM | [10] 10.4 µM | [11] 10.4 µM | [13] 4.14 µM

O=C(NCc1ccccc1)[C@H](Cc1ccccc1)NC(=O)[C@@H]1O[C@@H]1C(=O)NCCc1ccc(O)cc1
active: [10] 10.4 µM | [15] 0.165 µM
inactive: [1] | [4] | [7] | [5] | [17] | [13] | [18]

Cn1c(Nc2ccc(C(F)(F)F)cc2)nc2cc(Oc3ccnc(-c4ncc(C(F)(F)F)[nH]4)c3)ccc21
inactive: [7] | [13]
active: [1] 8.63 µM | [3] 4.18 µM | [9] 20.8 µM | [11] 7.37 µM | [12] 18.5 µM | [19] 16.5 µM | [14] 4.65 µM | [15] 0.928 µM | [16] 13.1 µM

CCN(C(=O)c1c(O)c2c(Cl)cccc2n(C)c1=O)c1ccccc1
inactive: [6] | [2] | [3] | [4] | [8] | [7]

CCOC(=O)N1CCN([N+]([O-])=NOc2ccc([N+](=O)[O-])cc2C#N)CC1
inactive: [7] | [18]
active: [1] 3.06 µM | [3] 4.69 µM | [9] 3.69 µM | [10] 2.61 µM | [11] 3.29 µM | [12] 4.65 µM | [20] 2.33 µM | [14] 3.29 µM | [15] 2.33 µM

N#Cc1c(NC(=O)c2cccc3ccccc23)sc2c1CCCC2
active: [1] 1.09 µM | [2] 0.485 µM | [10] 0.414 µM | [11] 0.369 µM | [17] 2.33 µM | [14] 0.827 µM | [15] 0.233 µM | [16] 0.329 µM
inactive: [7] | [18]

Cc1cncc2cccc(S(=O)(=O)N3CCCN(C(=O)CN)C[C@@H]3C)c12
inactive: [6] | [2] | [3] | [4] | [8]

O=C(O)c1ccc(Nc2ncc3c(n2)-c2ccc(Cl)cc2C(c2c(F)cccc2F)=NC3)cc1
active: [3] 29.6 µM | [4] 23.5 µM | [7] 18.7 µM | [10] 10.4 µM | [11] 4.14 µM | [15] 1.47 µM
inactive: [1] | [8] | [17] | [12] | [18]

Nc1cccc2c1C(=O)N(C1CCC(=O)NC1=O)C2=O (configuration not stated)
inactive: [6] | [2] | [3] | [4] | [7]

CC(=O)OCC(=O)[C@@]1(O)CC[C@H]2[C@@H]3CCC4=CC(=O)CC[C@]4(C)[C@@H]3C(=O)C[C@@]21C
inactive: [6] | [2] | [3] | [4] | [8] | [7] | [5]

OCCNC1CCCc2c1[nH]c1ccc(-c3ccccc3)cc21 (configuration not stated)
active: [6] 20.9 µM | [2] 24.3 µM | [3] 33.2 µM
inactive: [4] | [8]

CN(C)CCN1C(=O)c2cccc3cc(N)cc(c23)C1=O
active: [1] 21.7 µM | [3] 18.7 µM | [5] 23.5 µM

CCOC(=O)[C@H](CCc1ccccc1)N[C@@H](C)C(=O)N1[C@@H](C(=O)O)C[C@H]2CCC[C@@H]21
inactive: [8]
active: [6] 16.6 µM | [2] 19.3 µM | [3] 18.7 µM | [4] 18.7 µM | [7] 18.7 µM | [5] 11.8 µM

O=C(O)CCCCC(CCSCc1ccccc1)SCc1ccccc1 (configuration not stated)
active: [3] 33.2 µM
inactive: [1] | [8]

O=C1NCCc2[nH]c(-c3ccncc3)cc21
inactive: [8] | [7] | [18]
active: [1] 2.43 µM | [3] 6.62 µM | [5] 2.35 µM | [10] 2.08 µM | [11] 7.37 µM | [17] 2.33 µM | [20] 4.14 µM | [14] 2.33 µM | [15] 4.14 µM | [16] 8.27 µM

Cn1cc(C2=C(c3c4n(c5ccccc35)CCC(CN)C4)C(=O)NC2=O)c2ccccc21 (configuration not stated)
inactive: [8]
active: [1] 27.3 µM | [3] 29.6 µM | [5] 23.5 µM

CC[C@H](CC[C@@H](C)[C@H]1CC[C@H]2[C@@H]3CC=C4C[C@@H](O)CC[C@]4(C)[C@@H]3CC[C@]12C)C(C)C
inactive: [6] | [2] | [3] | [4] | [8]

COc1cc([C@@H]2c3cc4c(cc3[C@@H](O[C@@H]3O[C@@H]5CO[C@@H](c6cccs6)O[C@@H]5[C@H](O)[C@@H]3O)[C@H]3COC(=O)[C@H]23)OCO4)cc(OC)c1O
active: [1] 6.11 µM | [2] 0.485 µM | [3] 2.96 µM | [10] 0.657 µM | [11] 0.104 µM | [20] 5.22 µM | [14] 0.261 µM | [15] 0.131 µM
inactive: [18]
